Bioassay records (PubChem)
HT1080 IDH1KD tx: HT-1080 IDH1 knockdown cell toxicity (counter line). Potency, µM (titrated, usually from 46.1 µM), for inactives: at the top dose activity, negative = toxicity, hits mostly cytotoxic. 2% of 360,000 active. HT-1080 IDH1 knockdown viability, ATP luminescence, 48 h;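 note: potency is the fitted concentration of half-maximal effect; 0% = DMSO wells and -100% = cell-free medium wells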
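IDH1KD HT-1080 cells, 750/well, RPMI + 5% FBS; compound pinned after 2 h settling; 48 h, 37 °C; CellTiter-Glo luminescence; % activity normalised to DMSO and no-cell wells; curves fitted, classed by r2 and efficacy.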
HT1080NT lethal: kills 2HG-producing HT-1080-NT fibrosarcoma cells. HT-1080-NT fibrosarcoma viability, CellTiter-Glo ATP luminescence, 48 h. Potency, µM (series often up to 46.1 µM), without a hit: at the top dose activity, negative = less viability, usual class: cytotoxic. 1.6% of 360,000 active;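 note: NT is the 2HG producing partner of a matched IDH1 knockdown line; potency is the fitted concentration of half-maximal effect; 0% = DMSO-treated cells and -100% = media-only wells without cells; nearly all actives have a fitted effect of over 55% in size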
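HT-1080-NT fibrosarcoma cells (2HG-overproducing), 750 cells/well in RPMI with 5% FBS, dosed after 2 h and incubated 48 h at 37C. CellTiter-Glo luminescence normalized to DMSO and no-cell wells; concentration-response curves fitted and classed.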
DT40 TDP1 CPT: DT40-hTDP1 cell growth loss with CPT; chicken DT40 Tdp1-/-;hTDP1 cells + 20 nM CPT, ATP luminescence, 48 h; Potency, µM (titrated, usually from 46.2 µM), for inactives: at the top dose activity change, negative = growth inhibition, usual class: inhibitors; 12% of 420,000 active; AID 686979; note: potency is the fitted concentration of half-maximal effect; nearly all actives have a fitted effect of over 55% in size
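Cell growth measured by CellTiter-Glo luminescence after a minimum 48 h, 37 C compound exposure with 20 nM CPT in Tdp1-knockout DT40 cells stably expressing hTDP1, seeded 400/well; qHTS titration format.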
IL1B secr inh: inhibitors of inflammasome signaling (IL-1 beta secretion); THP-1 LPS/ATP IL-1B secretion, AlphaLISA, 16 h; hits give low values; activity change, % at 57.5 µM; 4.7% of 360,000 active; in the data active = activity change below about -50%; inconclusive = mostly about -30% to -49%
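Secreted IL-1B measured by AlphaLISA bead assay after 16 h compound exposure of THP-1 cells; compounds (final up to 57.5 uM) added 1 h before LPS (250 ng/mL) and ATP (1.25 mM) stimulation; lower signal means less secretion.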
TDP1 cell noCPT: qHTS for Inhibitors of human tyrosyl-DNA phosphodiesterase 1 (TDP1): qHTS in cells in absence of CPT. DT40 Tdp1-/- hTDP1 cells, no CPT, ATP luminescence, 48 h. Potency, µM (titrated, usually from 46.2 µM), without a hit: at the top dose activity change, negative = growth inhibition, actives largely listed as inhibitors. 15% of 420,000 active; note: potency is the fitted concentration of half-maximal effect; nearly all actives have a fitted effect of over 55% in size
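Stably hTDP1-transfected Tdp1-null chicken DT40 cells were treated with library compounds minus camptothecin and grown for at least 48 hr at 37 °C, after which cellular ATP was quantified by luminescence.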
Active calls of the source: *; ? = inconclusive; nt = no result shown; [ ] = another dose, or the depositor's remark. Hits are enriched below; roughly 19% of the tested compounds scored in any of these assays. Unless noted, calls come from the whole dose curve; as a rule, active = well fitted curve in the direction sought with a large enough effect; inconclusive = small, poorly fitted or top-dose-only effect, or another doubt; inactive = no such curve, though single readings can be large; an effect the other way counts as inactive or inconclusive. Unless noted, % is set by controls: 0 for no effect and ±100 for the full control effect.

SMILES	HT1080 IDH1KD tx	HT1080NT lethal	DT40 TDP1 CPT	IL1B secr inh	TDP1 cell noCPT
COc1ccc(-c2noc(N3CCC(C(=O)N4CCN(c5ccccn5)CC4)CC3)n2)cc1	-14.4%	-14.8%	23.1µM*	?	10.3µM*
O=C(Nc1cc(SCCO)cc([N+](=O)[O-])c1)c1ccc(Br)o1	-0.4%	-2.5%	?	-15.8	20.6µM*
O=C1/C(=C/c2ccc(Cl)cc2)NC(=S)N1Cc1cccnc1	6.2%	4.3%	?	-5.5	?
COc1ccc(OCCOCCOc2ccc(C)cc2[N+](=O)[O-])cc1	7.1%	-3.8%	-4.9%	13.9	-29.1%
COc1cc(CNCCc2ccccc2F)ccc1OCc1ccc(Cl)nc1	?	?	14.6µM*	-29.8	23.1µM*
COc1ccc(CN(C)C[C@H]2Oc3c(NC(=O)Nc4ccccc4)cccc3C(=O)N([C@H](C)CO)C[C@@H]2C)cc1	-2.9%	-6.9%	16.4µM*	-7.1	29.1µM*
CCc1c(C)nc2cc(-c3ccc(Cl)cc3)[nH]n2c1=O	-4.2%	-13.2%	3.66µM*	4.0	2.31µM*
CCCCCCCC(=O)N/N=C/c1cccnc1	7.8%	?	-21.8%	4.9	-2.8%
COc1ccc(-n2ncc3c(NCCCn4ccnc4)ncnc32)cc1	-2.7%	9.2%	-12.0%	8.2	-12.8%
CCCCNC(=S)Nc1ccccc1F	12.6%	5.2%	-7.5%	19.4	?
Cc1sc(NC(=O)c2ccco2)c(CN2CCN(c3ccccc3)CC2)c1C	-9.7%	-11.9%	14.6µM*	-18.0	10.3µM*
Cc1[nH]c2ccccc2c1/C=C/c1cnc2ccccc2n1	nt	nt	?	nt	12.6µM*
O=C(O)c1ccccc1N=Nc1ccc(O)cc1	?	?	25.9µM*	-27.6	14.6µM*
O=C(COC(=O)c1ccc2ccccc2n1)NCc1ccccc1	6.6%	17.3%	6.7%	0.9	2.1%
CCOC(=O)c1cc2c(C)n(-c3ccc(C)cc3)c(C)c2ccc1=O	-20.5%	-28.7%	14.6µM*	-66.3*	8.2µM*
COc1ccc(C)c(NC(=O)NCCc2cnc[nH]2)c1	12.0%	17.9%	30.0%	-3.6	2.3%
Cc1c(C(=O)OCc2ccccc2)[nH]c2c1C(=O)CC(c1ccc(Cl)cc1)C2 (stereo not given)	nt	nt	18.4µM*	nt	14.6µM*
CC(OC(=O)C1=COCCO1)C(=O)NC1CCCCC1 (stereo not given)	3.0%	5.6%	-3.9%	-2.5	5.3%
COc1ccc(NC(=O)c2cccnc2SC)cc1S(=O)(=O)N1CCCCC1	0.7%	11.5%	-21.5%	-1.0	?
Cc1cccc(N2CCN(C(=S)c3ccc4c(c3)OCO4)CC2)c1	?	0.4%	6.51µM*	3.5	5.8µM*
NC(=O)C1CCN(c2oc(/C=C/c3ccccc3)nc2S(=O)(=O)c2ccccc2)CC1	-0.1%	-2.4%	-5.5%	-8.3	?
O=C(c1ccccc1)c1ccccc1C(=O)c1ccccc1	-13.2%	-9.8%	?	-0.8	18.4µM*
CC(Oc1ccc(-c2ccccc2)c(F)c1)c1ccn(S(=O)(=O)c2ccc(F)cc2)n1 (stereo not given)	-8.1%	-18.2%	?	-4.1	?
CC1=CC(C)(C)N(S(=O)(=O)c2ccc(F)cc2)c2ccc(C)cc21	?	7.08µM*	?	36.7	5.8µM*
CN1CCN(C2=NC(=O)/C(=C/c3cn[nH]c3-c3ccccc3)S2)CC1	14.4%	22.9%	?	?	?
Cn1c(=NC(=O)c2ccc(F)cc2)sc2cc(Br)ccc21	nt	nt	-10.9%	nt	-15.5%
CC(C)n1c(SCC(=O)Nc2nc3ccccc3s2)nc2c1c(=O)n(C)c(=O)n2C	-11.7%	-2.6%	16.4µM*	-52.1*	20.6µM*
O=C(CN1C(=O)C2C3c4ccccc4C(c4ccccc43)C2C1=O)Nc1ccccc1C(=O)O (stereo not given)	7.7%	-1.4%	-3.0%	14.0	-3.3%
